Whole data set: some 1,100 compounds, median “Renilla luciferase signal (cell health) relative to plate median” near 0.97, cut for the highest 2% near 1.6. This excerpt belongs to a sample that is enriched for the highest values.
System: HEK293T (UBE3A T485A transfected, BAR Wnt reporter)
Test: Renilla luciferase signal (cell health) relative to plate median (fold (linear ratio)); higher = higher Renilla signal
Settings: 24 h
Method in brief: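 Chemicals were robotically dosed at 0.01–100 uM for 24 h onto HEK293T cells, starting four hours after transfection with a BAR firefly luciferase Wnt reporter, TK-Renilla and an expression plasmid. The cells had been plated at 4500 cells/well in DMEM with 10% FBS at 37°C and 5% CO2. Following a Dual-Glo luciferase readout, the firefly/Renilla ratio served as the Wnt activity measure and raw Renilla as the cell health measure, both median-centred on each plate. Each value is the mean of four biological replicates.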

Row | Structure (SMILES) | Renilla luciferase signal (concentration: 0.01 uM) | Renilla luciferase signal (concentration: 0.1 uM) | Renilla luciferase signal (concentration: 1 uM) | Renilla luciferase signal (concentration: 10 uM) | Renilla luciferase signal (concentration: 100 uM)
1 | O=C(O)C(F)(F)C(F)(F)C(F)(F)C(F)(F)C(F)(F)F | – | 0.973 | 0.941 | 0.896 | 0.93
2 | O=C(O)C1(c2ccc3c(c2)OC[C@H](Cc2ccc(-c4ccccc4)cc2)[C@H]3O)CCCC1 | – | 0.875 | 0.823 | 0.781 | 0.0901
3 | CC(C)(c1ccccc1)c1ccc(O)c(C(C)(C)c2ccccc2)c1 [2,4-Bis(1-methyl-1-phenylethyl)phenol] | – | 0.856 | 0.888 | 1.05 | 1.14
4 | ClC(Cl)(Cl)c1ccccc1 [Benzotrichloride] | – | 0.82 | 0.9 | 0.872 | 1.04
5 | O=C(O)COc1ccc(Cl)cc1Cl [2,4-Dichlorophenoxyacetic acid] | 1.31 | 1 | 0.995 | 1.02 | 1.69
6 | C[N+]1(C)CCCCC1.[Cl-] [Mepiquat chloride] | 1.1 | 1.08 | 1.06 | 1.02 | 1.31
7 | O=C(N[C@H](c1ccccc1)[C@@H]1CN2CCC1CC2)c1c(Cl)ccc(C(F)(F)F)c1Cl | – | 0.771 | 0.687 | 0.344 | 0.143
8 | CC1(C)C(C=C(Cl)Cl)C1C(=O)OC(C#N)c1ccc(F)c(Oc2ccccc2)c1 (configuration not stated) [Cyfluthrin] | 1.01 | 1.31 | 1.27 | 0.975 | 1.1
9 | CC(C)(C)C(O)C(Oc1ccc(Cl)cc1)n1cncn1 (configuration not stated) [Triadimenol] | 1.01 | 0.885 | 0.844 | 0.906 | 0.699
10 | O=C(O)CCCOc1ccc(Cl)cc1Cl | 1.02 | 0.895 | 0.898 | 0.957 | 1.44
11 | CNC(=O)ON=CC(C)(C)SC [Aldicarb] | 1.1 | 0.924 | 0.97 | 0.918 | 1.72
12 | CCC1(c2ccccc2)C(=O)N=C([O-])NC1=O.[Na+] (configuration not stated) [Phenobarbital sodium] | – | 0.831 | 0.817 | 0.777 | 0.914
13 | CN(C)NC(=O)CCC(=O)O [Daminozide] | 0.728 | 0.735 | 0.928 | 0.807 | 1.39
14 | CCCSP(=O)(OCC)Oc1ccc(Br)cc1Cl (configuration not stated) [Profenofos] | 0.9 | 0.888 | 0.969 | 1 | 0.894
15 | Oc1ccccc1-c1ccccc1 [2-Phenylphenol] | 1.08 | 1.08 | 0.948 | 1.01 | 0.987
16 | CCCN(CCC)c1c([N+](=O)[O-])cc(C(F)(F)F)cc1[N+](=O)[O-] [Trifluralin] | 1.09 | 1.16 | 1.12 | 1.13 | 1.59
17 | COP(=O)(OC)O/C(C)=C/C(=O)N(C)C [Dicrotophos] | 1.19 | 1.16 | 0.994 | 1.09 | 1.78
18 | COc1cc2c(c(OC)c1OC)-c1ccc(OC)c(=O)cc1[C@@H](NC(C)=O)CC2 [Colchicine] | – | 0.0537 | 0.036 | 0.0452 | 0.0414
19 | CCC(C)(C)c1ccc(O)cc1 [4-(2-Methylbutan-2-yl)phenol] | – | 0.874 | 0.809 | 0.795 | 0.442
20 | CCOC(=O)C(O)(c1ccc(Cl)cc1)c1ccc(Cl)cc1 [Chlorobenzilate] | – | 0.927 | 0.837 | 0.929 | 1.26
21 | COc1ccc(O)c(C(C)(C)C)c1 [2-tert-Butyl-4-methoxyphenol] | – | 0.947 | 0.971 | 1.22 | 1.03

Row | Structure (SMILES) | Renilla luciferase signal (concentration: 0.01 uM) | Renilla luciferase signal (concentration: 0.1 uM) | Renilla luciferase signal (concentration: 1 uM) | Renilla luciferase signal (concentration: 10 uM) | Renilla luciferase signal (concentration: 100 uM)
22 | O=[N+]([O-])/N=C1\NCCN1Cc1ccc(Cl)nc1 [Imidacloprid] | 0.993 | 1.11 | 0.934 | 0.949 | 1.15
23 | CCN(CC)c1ccccc1 [N,N-Diethylaniline] | – | 1.07 | 1.06 | 1.09 | 1.47
24 | O=C(Nc1ccccc1)Nc1cnns1 [Thidiazuron] | 1.1 | 1.07 | 1 | 0.921 | 0.135
25 | Nc1cc(Cl)cc(C(=O)O)c1Cl [Chloramben] | – | 1.02 | 1.02 | 1.18 | 1.64
26 | CS(=O)(=O)NC(=O)c1cc(Oc2ccc(C(F)(F)F)cc2Cl)ccc1[N+](=O)[O-] [Fomesafen] | – | 0.998 | 1.11 | 1.03 | 1.19
27 | c1cc2c3c(cccc3c1)CC2 [Acenaphthene] | – | 1.17 | 1.26 | 1.14 | 1.68
28 | C[C@@H]1C[C@@H]([C@H](O)CC2CC(=O)NC(=O)C2)C(=O)[C@@H](C)C1 [Cycloheximide] | – | 0.674 | 0.0448 | 0.0298 | 0.0285
29 | O=C(Nc1ccc2[nH]ccc2c1)c1cc2cc(F)ccc2n1Cc1cccc(F)c1 | – | 1.07 | 1.02 | 0.543 | 0.0428
30 | OC(c1ccc(Cl)cc1)(c1cncnc1)c1ccccc1Cl (configuration not stated) [Fenarimol] | 1.21 | 0.875 | 0.953 | 0.942 | 0.199
31 | COc1cc(-c2ccc(N)c(OC)c2)ccc1N [3,3'-Dimethoxybenzidine] | – | 0.89 | 0.92 | 0.684 | 0.388
32 | CC(C)=CC1C(C(=O)OCc2coc(Cc3ccccc3)c2)C1(C)C (configuration not stated) [Resmethrin] | 1.12 | 1.04 | 0.974 | 1.01 | 0.166
33 | CNC(=O)Oc1ccccc1OC(C)C [Propoxur] | 0.908 | 0.899 | 0.869 | 0.843 | 1.18
34 | Cc1cc(Cl)ccc1OCC(=O)O | 1.11 | 1.19 | 1.09 | 1.12 | 1.34
35 | CC1C(c2ccc(Cl)cc2)SC(=O)N1C(=O)NC1CCCCC1 (configuration not stated) [Hexythiazox] | 0.957 | 0.999 | 0.929 | 0.977 | 0.244
36 | CCOC(=O)COc1cc(-c2nn(C)c(OC(F)F)c2Cl)c(F)cc1Cl [Pyraflufen-ethyl] | 0.786 | 0.651 | 0.92 | 0.846 | 1.17
37 | Cc1ccc(/N=C/N(C)/C=N/c2ccc(C)cc2C)c(C)c1 [Amitraz] | 1.29 | 1.17 | 1.06 | 1.21 | 0.0374
38 | CCCCOCN(C(=O)CCl)c1c(CC)cccc1CC [Butachlor] | 0.877 | 0.813 | 0.902 | 0.865 | 0.895
39 | Nc1ccc(/N=N/c2ccccc2)cc1 [4-Aminoazobenzene] | – | 0.476 | 0.565 | 0.351 | 0.181
40 | C[n+]1ccc(-c2cc[n+](C)cc2)cc1 [Paraquat] | 0.802 | 0.782 | 0.9 | 0.995 | 2.18
41 | CCCCCOC(=O)c1ccccc1C(=O)OCCCCC [Dipentyl phthalate] | – | 0.95 | 0.861 | 0.91 | 1.18
42 | CC(C)OC(=O)Nc1cccc(Cl)c1 [Chlorpropham] | 0.728 | 0.618 | 0.828 | 0.81 | 0.766

Row | Structure (SMILES) | Renilla luciferase signal (concentration: 0.01 uM) | Renilla luciferase signal (concentration: 0.1 uM) | Renilla luciferase signal (concentration: 1 uM) | Renilla luciferase signal (concentration: 10 uM) | Renilla luciferase signal (concentration: 100 uM)
43 | CC(C)(C)C(=O)C(Oc1ccc(Cl)cc1)n1cncn1 (configuration not stated) [Triadimefon] | 1.42 | 0.867 | 0.961 | 1.05 | 0.777
44 | CC1=C(C(=O)Nc2ccccc2)SCCO1 [Carboxin] | 0.996 | 1.11 | 1.07 | 0.949 | 2.12
45 | Cc1ccc(N=C=O)cc1N=C=O [Toluene-2,4-diisocyanate] | – | 0.891 | 0.94 | 1.08 | 0.677
46 | CCCCCCCCCc1ccc(O)cc1 [4-Nonylphenol, branched] | – | 1 | 0.945 | 1.06 | 0.973
47 | COC(=O)NS(=O)(=O)c1ccc(N)cc1 [Asulam] | 1.08 | 1.11 | 0.923 | 0.97 | 2
48 | CCC(=O)O[C@H]1CC[C@H]2[C@@H]3CCC4=CC(=O)CC[C@]4(C)[C@H]3CC[C@]12C [Testosterone propionate] | – | 0.869 | 0.772 | 0.878 | 1.11
49 | C=CC(=O)OCCCCCC(C)C [Isooctyl acrylate] | – | 0.895 | 0.841 | 0.931 | 1.07
50 | Cc1c(F)c(F)c(COC(=O)C2C(/C=C(\Cl)C(F)(F)F)C2(C)C)c(F)c1F (configuration not stated) [Tefluthrin] | 0.953 | 0.885 | 1.03 | 0.886 | 1.47
51 | NS(=O)(=O)C(F)(F)C(F)(F)C(F)(F)C(F)(F)C(F)(F)C(F)(F)C(F)(F)C(F)(F)F | – | 0.448 | 0.567 | 0.447 | 0.0943
52 | CC1(c2ccc(Oc3ccccc3)cc2)OC(=O)N(Nc2ccccc2)C1=O (configuration not stated) [Famoxadone] | 1.07 | 1.08 | 1.07 | 0.383 | 1.15
53 | COCc1cnc(C2=NC(C)(C(C)C)C(=O)N2)c(C(=O)O)c1 (configuration not stated) [Imazamox] | 0.649 | 0.799 | 0.965 | 0.977 | 2.3
54 | CO/C=C(/C(=O)OC)c1ccccc1COc1cccc(C(F)(F)F)n1 [Picoxystrobin] | – | 0.76 | 0.879 | 0.82 | 0.465
55 | CCN(CC)c1nc(C)cc(OP(=S)(OC)OC)n1 [Pirimiphos-methyl] | 1.11 | 1.2 | 1 | 0.992 | 1.53
56 | c1nc[nH]n1 [1H-1,2,4-Triazole] | – | 0.873 | 0.956 | 0.885 | 1.12
57 | COC(=O)C(C)Oc1ccc(Oc2ccc(Cl)cc2Cl)cc1 (configuration not stated) [Diclofop-methyl] | 1.01 | 0.869 | 0.732 | 0.936 | 2.15
58 | COc1ccc(-c2ccccc2)cc1NNC(=O)OC(C)C [Bifenazate] | 1.24 | 1.21 | 1.11 | 1.06 | 0.851
59 | CO/N=C(/C1=NOCCO1)c1ccccc1Oc1ncnc(Oc2ccccc2Cl)c1F [Fluoxastrobin] | 0.875 | 0.941 | 1.05 | 0.383 | 1.63
60 | Cc1cccc(N)c1N [2,3-Diaminotoluene] | – | 0.728 | 0.75 | 0.772 | 0.198
61 | O=C(O)C(F)(F)C(F)(F)C(F)(F)C(F)(F)C(F)(F)C(F)(F)C(F)(F)F | 0.983 | 0.781 | 0.834 | 0.9 | 1.9
62 | CCC(=O)C(CC(C)N(C)C)(c1ccccc1)c1ccccc1.Cl (configuration not stated) [Methadone hydrochloride] | – | 1.01 | 1.01 | 1.07 | 0.142
63 | CCOP(=S)(OCC)Oc1ccc([N+](=O)[O-])cc1 [Parathion] | 1.03 | 1.13 | 1.04 | 1.11 | 1.36

Source: the supplement of paper PMC9254222
